Results published in PubChem BioAssay (NCATS).
A number with no mark means an inactive call. Results filed as inconclusive are left out. Activity calls are given as the source filed them. Calls follow the shape of the dose curve; as a rule, active = well fitted curve in the direction sought with a large enough effect; inconclusive = small, poorly fitted or top-dose-only effect, or another doubt; inactive = no such curve, though single readings can be large; an effect the other way counts as inactive or inconclusive.

Legend:
[1] = molecular target: Cytochrome P450 3A4 (Homo sapiens) (UniProt P08684); assay: qHTS Assay for Inhibitors and Substrates of Cytochrome P450 3A4 (AID 884); also: potency is read from the fitted curve at half-maximal effect; nearly all actives have a fitted effect of over 50% in size
Summary of the method: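 Luminescent readout of luciferin produced by CYP3A4 (20 nM) dealkylation of Luciferin-PPXE, 25 uM (its KM). NADPH-driven reaction ran 60 min at RT after 10 min compound preincubation; data scaled to 57 uM ketoconazole as 100% inhibition.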

[2] = molecular target: Cytochrome P450 3A4 (Homo sapiens) (UniProt P08684); assay: qHTS Assay for Activators of Cytochrome P450 3A4 (AID 885); also: nearly all actives have a fitted effect of over 65% in size
Summary of the method: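 Human CYP3A4 dealkylates Luciferin-PPXE to luciferin, which luciferase detection converts to light. Substrate was at its KM (25uM), buffer 200mM KPO4, reaction 60 min at RT.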

Cytochrome P450 3A4 (Homo sapiens), sequence (P08684 whole entry, looked up): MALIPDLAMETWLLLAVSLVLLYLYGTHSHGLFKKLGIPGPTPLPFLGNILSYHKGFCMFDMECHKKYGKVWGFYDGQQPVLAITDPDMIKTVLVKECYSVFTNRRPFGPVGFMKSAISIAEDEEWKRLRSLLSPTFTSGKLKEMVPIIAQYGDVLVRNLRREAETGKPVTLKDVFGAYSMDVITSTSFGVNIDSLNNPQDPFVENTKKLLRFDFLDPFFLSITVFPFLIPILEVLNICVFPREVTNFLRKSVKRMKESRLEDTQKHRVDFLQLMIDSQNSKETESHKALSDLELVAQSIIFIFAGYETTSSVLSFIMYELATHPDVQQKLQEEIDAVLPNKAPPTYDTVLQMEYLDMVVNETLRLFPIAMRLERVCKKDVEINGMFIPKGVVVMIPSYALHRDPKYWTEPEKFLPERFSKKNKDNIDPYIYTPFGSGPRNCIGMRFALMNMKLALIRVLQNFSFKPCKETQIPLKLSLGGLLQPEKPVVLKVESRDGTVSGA

## CCC1=C2CC[C@H]3C(=O)NC(=O)[C@H]3[C@H]2[C@@]2(Cc3ccccc3)C(=NCc3ccccc3)OC(=O)N2C1=O
[1]
  Potency: 6.31 µM (active)
[2]
  Potency: inactive

## CO[C@@H]1COC(=O)CCC[C@@H](C)[C@H](OC)COC(=O)[C@H](Cc2ccccc2)NC(=O)C/C=C\[C@H]1C
[1]
  Potency: 3.98 µM (active)
[2]
  activity change, positive = activation: -87.8% [at 11.4 µM]

## COc1ccccc1-c1oc2ccccc2c(=O)c1O
[1]
  Potency: 25.1 µM (active)
[2]
  Potency: inactive

## CNC1=C(Cl)C(=O)c2ccncc2C1=O
[1]
  Potency: 1.58 µM (active)
[2]
  Potency: inactive

## CCCCCCN(C(=O)CCCCCN1C(=O)NC(c2ccc([N+](=O)[O-])cc2)C(C(=O)OCc2ccccc2)=C1C)C(C(=O)NCCCC)c1ccc(OCC(=O)OC)c(C(=O)OC)c1 (stereo not drawn)
[1]
  Potency: 2 µM (active)
[2]
  Potency: inactive

## Cc1ccc(S(=O)(=O)N[C@H]2COC(=O)[C@@H](Cc3ccccc3)NC(=O)[C@@H](C)COC(=O)C/C=C\[C@@H]2C)cc1
[1]
  Potency: 3.98 µM (active)
[2]
  activity change, positive = activation: -80.1% [at 11.4 µM]

## CCC1=C(OC(=O)N(CC)CC)N2C(=O)OC(=NCC(=O)OC)[C@]2(Cc2ccccc2)[C@H]2C1=CC[C@H]1C(=O)N(CC(=O)OC)C(=O)[C@H]12
[1]
  Potency: 5.01 µM (active)
[2]
  Potency: inactive

## COC(=O)[C@@H]1C[C@@]2(O)[C@@H](O)[C@@H](O)[C@@H](O)C[C@H]2N1Cc1ccc(C(C)(C)C)cc1
[1]
  Potency: 12.6 µM (active)
[2]
  Potency: inactive

## COC(=O)c1ccc(C23CC4(C2)[C@H](CN(Cc2cccnc2)[C@@H]4c2ccccc2)C3c2ccccc2)cc1 (stereo partly drawn)
[1]
  Potency: 3.98 µM (active)
[2]
  Potency: inactive
